Bioassay records deposited in PubChem by several laboratories.
TWEAK Fn14 block – inhibitors of TWEAK-Fn14 interaction signaling; TWEAK-stimulated Fn14 reporter cells, luciferase luminescence, 8 h; inhibition, % at 10 µM; 360,000 tested, 2% active; in the data active = inhibition above about 50%
TROY NFkB inh – inhibitors of TROY-dependent NF-kB signaling; AID 1347056; 360,000 tested, 0.98% active; Q293 LMP1-TROYcd NF-kB luciferase reporter, 4 h; inhibition, % at 10 µM;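 active = compounds whose plate-normalised and pattern-corrected inhibition of the luciferase reporter signal at the single screening dose is 50% or more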
LGR2 inh – inhibitors of bursicon-induced Drosophila LGR2 receptor cAMP signaling; HEK293 LGR2, CRE-luciferase, bursicon-stimulated, 4 h; inhibition, % at 9.99 µM; 380,000 tested, 0.35% active; AID 720647;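 active = drop in luminescence signal, shown as inhibition above about 50% in the replicate tests, limit read from the data, passing the limit was not always enough; inconclusive = probably only some replicates passing the limit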;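 note: agonist challenge used bursicon conditioned medium at about half maximal strength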
HSP90 inh – inhibitors of HSP90 luciferase refolding in rabbit reticulocyte lysate | AID 1789 | inhibition, % at 5.6 µM | luciferase refolding luminescence, 3 h | 290,000 tested, 0.91% active;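 active = inhibition above the screen-wide mean plus 3 SD, computed separately per campaign, cut at about 16% in these data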;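 note: inhibitors lower the luminescence because luciferase stays unfolded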
HSP90 confirm – confirmation of HSP90 inhibitors; shares compounds with HSP90 inh; rabbit reticulocyte lysate, luciferase refolding luminescence, 3 h; inhibition, % at 5.9 µM; 2,300 tested, 64% active; AID 1846; in the data active = inhibition above about 18%
FLuc counter – counter-screen for HSP90 inhibitors: inhibitors of firefly luciferase | shares compounds with HSP90 inh | purified native firefly luciferase, luminescence | inhibition, % at 5.9 µM | 2,300 tested, 48% active | AID 1847;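 active = inhibition above the mean inhibition of all tested sample wells plus 3 SD, cut at about 10% in these data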
Target sequence (P08659 whole entry, looked up): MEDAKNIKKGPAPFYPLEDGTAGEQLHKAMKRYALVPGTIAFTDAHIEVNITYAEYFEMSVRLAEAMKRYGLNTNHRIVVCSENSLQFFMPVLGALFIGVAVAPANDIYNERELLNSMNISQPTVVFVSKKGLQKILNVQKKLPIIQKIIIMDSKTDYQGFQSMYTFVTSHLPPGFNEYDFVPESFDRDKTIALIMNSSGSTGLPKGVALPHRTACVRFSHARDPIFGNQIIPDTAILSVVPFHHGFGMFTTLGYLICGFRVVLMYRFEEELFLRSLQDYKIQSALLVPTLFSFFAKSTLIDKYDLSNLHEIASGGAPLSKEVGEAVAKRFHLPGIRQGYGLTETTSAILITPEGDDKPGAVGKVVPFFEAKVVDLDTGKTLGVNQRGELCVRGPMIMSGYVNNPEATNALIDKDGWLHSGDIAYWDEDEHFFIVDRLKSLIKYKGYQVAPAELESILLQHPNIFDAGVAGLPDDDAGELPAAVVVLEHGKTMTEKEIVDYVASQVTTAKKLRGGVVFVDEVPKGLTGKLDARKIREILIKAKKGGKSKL
Of the large screens only hits and unclear results are named; the others gave an inactive call (follow-up assays come after a bar, where shown). Sampled rows, rich in hits. Any-hit rate of the full collection: about 2.2%.

COc1ccc(-c2nnc(OC)c3ccccc23)cc1	none
O=C([C@H]1[C@H](CO)[C@H]2Cn3c(cccc3=O)[C@@H]1N2C(=O)CC1CC1)N1CCCCC1	none (no result: TWEAK Fn14 block, TROY NFkB inh, HSP90 inh)
CC1CCc2nc(NC(=O)C3CC3)sc2C1 (stereo not given)	none
C[C@@H]1CN([C@H](C)CO)C(=O)Cc2cc(NC(=O)Cc3ccccc3)ccc2O[C@H]1CN(C)Cc1ccc(Cl)c(Cl)c1	none (no result: TWEAK Fn14 block, TROY NFkB inh, HSP90 inh)
Cc1ccc(/C=C2/C(=O)c3ccc(C(=O)O)cc3C2=O)o1	HSP90 inh 22 | HSP90 confirm 46 | FLuc counter inactive
O=C(NNC(=S)NCc1ccco1)c1ccccc1Br	none
O=C(O)CCCNc1cc(N2CCN(C(=O)c3ccco3)CC2)c2noc3c2c1C(=O)c1ccccc1-3	none
Cc1c(NC(=O)c2cc3c(s2)-c2ccccc2OC3)cccc1[N+](=O)[O-]	TWEAK Fn14 block 62
CCCCNS(=O)(=O)c1ccc2nc(SCC(=O)Nc3sccc3C#N)[nH]c2c1	TROY NFkB inh 71 (no result: LGR2 inh)
COc1cc(C=O)ccc1OCCCOc1ccccc1C(=O)O	TWEAK Fn14 block 101.6, TROY NFkB inh 83.9, HSP90 inh 73.6 (no result: LGR2 inh) | HSP90 confirm 76.4 | FLuc counter 34.0
CCNS(=O)(=O)c1ccc(CCC(=O)Nc2ccc3c(c2)OCO3)cc1	none
CSc1ccccc1C(=O)N1CCc2ccc(NC(=O)c3ccccn3)cc2C1	TWEAK Fn14 block 60, TROY NFkB inh 74 (no result: HSP90 inh)
C[C@@H]1CN([C@H](C)CO)C(=O)c2cc(C#CCN(C)C)cnc2O[C@@H]1CN(C)C(=O)c1ccc2c(c1)OCO2	none (no result: TWEAK Fn14 block, TROY NFkB inh, HSP90 inh)
CC1(C)Cc2ccccc2C2=NNC(=O)C2=N1	HSP90 inh 17 | HSP90 confirm 34 | FLuc counter inactive
Cc1ccc(OCC(=O)Nc2ccc(S(=O)(=O)N3CCOCC3)cc2)c(C)c1	HSP90 inh 20 | HSP90 confirm inactive | FLuc counter inactive
O=C(NCc1ccc(F)cc1)C1CCCN1C(=O)Nc1cccc(F)c1 (stereo not given)	HSP90 inh 24 | HSP90 confirm inactive | FLuc counter inactive
O=C(C[C@@H]1C[C@H]2c3cc(NC(=O)NC4CCCC4)ccc3O[C@H]2[C@H](CO)O1)NCC1CC1	none (no result: TWEAK Fn14 block, TROY NFkB inh, HSP90 inh)
c1ccc(-c2cc(-c3cc(-c4ccccc4)on3)no2)cc1	none (no result: HSP90 inh)
COc1ccccc1NS(=O)(=O)c1ccc2oc(SCc3ccc(C#N)cc3)nc2c1	TWEAK Fn14 block 58
COc1ccccc1Nc1nnc(SCC2CCCCO2)s1 (stereo not given)	TWEAK Fn14 block 65, HSP90 inh 32 | HSP90 confirm 38 | FLuc counter 39
COc1cccc(NC(=O)NNC(=O)C(C)Oc2ccc3ccccc3c2)c1 (stereo not given)	none
C[C@@H]1CN([C@H](C)CO)C(=O)c2cc(NS(C)(=O)=O)ccc2O[C@@H](C)CCCCO[C@H]1CN(C)S(=O)(=O)c1cccs1	none (no result: TWEAK Fn14 block, TROY NFkB inh, HSP90 inh)
CC(=O)Nc1ccc(/C=C/C(=O)c2ccc3c(c2)OCCO3)cc1	none
N#CC1=C(N)NC(=S)C(C(N)=O)C1c1ccccc1F (stereo not given)	none
COc1ccc(/C=C2\SC(=O)N(CCNC(=O)Cc3coc4cc(OC)ccc34)C2=O)cc1	none (no result: LGR2 inh)
COc1ccc(CC(=O)N/N=C/c2cccnc2)cc1OC	none
O=[N+]([O-])c1ccc(NCCOc2ccccc2Cl)nc1	TWEAK Fn14 block 51
Cc1ccc(C(=O)Nc2ccc(N3CCN(S(C)(=O)=O)CC3)cc2)cc1C	none
COC(=O)c1ccc(N/C=C/C(=O)c2ccccc2)cc1	TWEAK Fn14 block 50.6, HSP90 inh 20.7 | HSP90 confirm 51.8 | FLuc counter inactive
CC1CCc2nc(NC(=O)C3COc4ccccc4O3)sc2C1 (stereo not given)	TWEAK Fn14 block 96, TROY NFkB inh 82, HSP90 inh 57 (no result: LGR2 inh) | HSP90 confirm 72 | FLuc counter 66
CCCc1nnc(NC(=O)c2cccc(OC)c2)s1	none
CC(C)(C)c1ccc(C(=O)c2c[nH]c(C(=O)O)c2)cc1	TWEAK Fn14 block 50.4, HSP90 inh 53.5 | HSP90 confirm 62.6 | FLuc counter inactive
CC(=O)Nc1ccc(Sc2ncnc3scc(-c4ccccc4)c23)cc1	TWEAK Fn14 block 61.9
CCOC(=O)Cc1csc(NC(=S)NC(=O)c2ccc(C)cc2)n1	TWEAK Fn14 block 68.2, HSP90 inh 36.0 | HSP90 confirm 40.5 | FLuc counter inactive
O=C(C[C@H]1CC[C@@H]2[C@H](COC[C@@H](O)CN2Cc2nccs2)O1)NCc1ccccc1F	none (no result: TWEAK Fn14 block, TROY NFkB inh, HSP90 inh)
COc1ccccc1-c1cn(CC[C@H]2CC[C@H](NC(=O)C3CCCC3)[C@@H](CO)O2)nn1	none (no result: TWEAK Fn14 block, TROY NFkB inh, HSP90 inh)
CCC(=O)N1[C@@H]2c3cccc(=O)n3C[C@H]1[C@H](CO)[C@H]2C(=O)NCc1ccccc1	none (no result: TWEAK Fn14 block, TROY NFkB inh, HSP90 inh)
Cn1c(C2CCCN2C(=O)OC(C)(C)C)n[nH]c1=S (stereo not given)	HSP90 inh 34.2 (no result: LGR2 inh) | HSP90 confirm inactive | FLuc counter inactive
O=C(CSc1nnc(SCc2ccccc2)s1)N/N=C/c1c(Cl)cccc1Cl	none
Cc1ccc(C(=O)Nc2ccc(N3CCN(C)CC3)cc2)cc1C	TWEAK Fn14 block 75, TROY NFkB inh 57, HSP90 inh 22 | HSP90 confirm 29 | FLuc counter 23
CN1CCN(c2ccc(NC(=O)N3CCc4ccccc43)cc2)CC1	TWEAK Fn14 block 95, TROY NFkB inh 77, LGR2 inh 60, HSP90 inh 72 | HSP90 confirm 71 | FLuc counter 61
COc1ccccc1NC(=O)COc1ccc(/C=N/NC(=O)CSCc2cc(C)cc(C)c2)cc1	none
O=C(O)c1ccc2c(c1)C(=O)/C(=C\c1ccco1)C2=O	none
CC1CCN(c2ccc(-c3cccc(NC(=O)C(F)(F)F)c3)nn2)CC1	TWEAK Fn14 block 101, TROY NFkB inh 83, LGR2 inh 97, HSP90 inh 19 | HSP90 confirm 56 | FLuc counter inactive
O=C(CCN1C(=O)S/C(=C\c2ccc(Cl)cc2)C1=O)Nc1ccc(C(=O)O)cc1	none
CN1C(=O)c2cc(NC(=O)c3cccs3)ccc2OC[C@H]2O[C@@H](CC(=O)Nc3ccc4c(c3)COC4)CC[C@@H]21	none (no result: TWEAK Fn14 block, TROY NFkB inh, HSP90 inh)
COc1cccc(/C=N/NC(=S)Nc2cccc(C(=O)O)c2)c1O	LGR2 inh 65.9, HSP90 inh 25.3 | HSP90 confirm 50.3 | FLuc counter 27.2
Cc1cc(C(=O)CSc2nc3ccccc3[nH]2)c(C)n1CC1CCCO1 (stereo not given)	HSP90 inh 48.6 (no result: LGR2 inh) | HSP90 confirm 66.5 | FLuc counter 67.0
O=C(Nc1nnc(SCC(=O)N2CCCCC2)s1)c1ccc(F)cc1F	HSP90 inh 51.5 | HSP90 confirm inactive | FLuc counter inactive
C[C@H]1CN([C@@H](C)CO)C(=O)Cc2cc(NS(=O)(=O)c3ccccc3)ccc2O[C@@H]1CN(C)C	none (no result: TWEAK Fn14 block, TROY NFkB inh, HSP90 inh)
Cc1cccc(NC(=O)NCCN2CCCCC2)c1	HSP90 inh 25 | HSP90 confirm inactive | FLuc counter inactive
C=CCc1ccc(OCc2ccc(C(=O)OC)o2)c(OC)c1	HSP90 inh 24.6 (no result: LGR2 inh) | HSP90 confirm 55.0 | FLuc counter inactive
C[C@@H]1CCCCO[C@@H](CN(C)Cc2ccc3c(c2)OCO3)[C@@H](C)CN([C@H](C)CO)C(=O)c2cc(NS(=O)(=O)c3ccc(F)cc3)ccc2O1	none (no result: TWEAK Fn14 block, TROY NFkB inh, HSP90 inh)
CCOC(=O)Cn1nc(C)n(-c2ccc(C(C)(C)C)cc2)c1=O	HSP90 inh 17.0 (no result: LGR2 inh) | HSP90 confirm inactive | FLuc counter inactive
COc1ccc2[nH]c3c(c2c1)CCN1C(=O)C(CC(=O)NCCc2ccccn2)C[C@H](C(=O)N2CCCCC2)[C@@]31CCc1ccccc1 (stereo not given in full)	none (no result: HSP90 inh)
